Only a selection was taken, and hits are over-represented in it overall.
TTR transcr act: TTR transcription activation, primary screen; SH-SY5Y TTR promoter Gaussia luciferase, luminescence; 100% = recombinant luciferase protein wells; activation, % at 16.7 µM; hit rate 1.3% among 92,000;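 active = activation above the mean of all tested compounds plus 3 SD, cut at about 9.5% in these data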;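 note: cells exposed to compounds for one day before reading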
TTR inh HuH7: HuH7 TTR transcription inhibition, counter-screen; inhibition, % at 16.7 µM; AID 1117279; hit rate 4% among 1,100; shares compounds with TTR transcr act; HuH7 TTR promoter-Gaussia luciferase reporter, luminescence;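 active = average inhibition above the solvent-only control wells' mean plus 3 SD, cut at about 15% in these data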;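 note: inhibitors lower well luminescence so higher value means more inhibition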
TTR act confirm: human TTR transcription activation, confirmation | shares compounds with TTR transcr act | SHSY5Y TTR promoter Gaussia luciferase, luminescence; 100% = purified Lucia enzyme wells, no cells | activation, % at 16.7 µM | 1,100 tested, under 10 active;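 active = mean activation above a set limit taken from the earlier primary screen, cut at about 11% in these data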
Each line names hits and unclear results; the compound was inactive in the other large screens (follow-up assays come after a bar, where shown).

Cc1ccc(CS(=O)(=O)c2nsc(C)c2C#N)cc1	TTR transcr act 19.2 | TTR inh HuH7 inactive | TTR act confirm inactive
C[C@H]1CCCN1c1cccc2c1S(=O)(=O)N1CC[C@H](C1)O2	none
CC(C)CN(C(=O)CSc1nnnn1C)C1CCS(=O)(=O)C1 (centres undefined)	none
N#CC1(NC(=O)CSc2nnc(C3CC3)n2N)CCCCC1	none
CCn1nnc(C(=O)O)c1C(=O)O	TTR transcr act 9.9 | TTR inh HuH7 inactive | TTR act confirm inactive
Cc1cccc(NS(=O)(=O)c2ccc3c(c2)CCC(=O)N3)c1	none
O=C(c1cccc(C(F)(F)F)c1)c1c[nH]c(C(=O)NCCCN2CCOCC2)c1	none
COC(=O)[C@]12C[C@H](CC(=O)NCc3ccc(OC)c(OC)c3)C(=O)N(Cc3ccc(Cl)cc3Cl)C1=C[C@H](C(C)C)O[C@@H]2C1CC1	none
CCc1ccc(-c2cc3c(=O)n(CC(=O)NCCN4CCCCC4C)nc(C)n3n2)cc1 (centres undefined)	none
O=C(NC1CCCC1)C(C1CC1)n1c(-c2ccnc3ccccc23)nc2ccccc21 (centres undefined)	none
CN1C2=N[C@@H](c3ccc4c(c3)OCO4)CC(=O)N2/C(=C\c2ccccc2)[C@H]1c1ccccc1	none
COC1=C(Nc2ccc(OC)cc2)C(=O)C(OC)=C(Nc2ccc(OC)cc2)C1=O	none
COc1cccc(OCCn2cccc2/C=C2/C(=N)N3OC(C)=CC3=NC2=O)c1	none
Fc1ccc(CNCc2ccc3c(c2)OCO3)cc1	none
CC(C)C[C@@H]1Cc2[nH]c(=S)[nH]c(=O)c2[C@H](C)O1	none
CC(=O)c1cc(-c2cccc(Cl)c2O)c(=O)n2c1CCC2	none
COc1ccccc1Nc1nnc(SCC(=O)Nc2cc(C)on2)s1	none
CC(=O)C1CCC2C3CCC4CC(=O)CCC4(C)C3C(O)CC12C (centres undefined)	TTR transcr act 10 | TTR inh HuH7 inactive | TTR act confirm inactive
C/C(=N\NC(=O)Cn1nc(C)c([N+](=O)[O-])c1C)c1ccc(Cl)s1	none
CC1CCCc2sc3ncn(N)c(=N)c3c21 (centres undefined)	none
CCCCCCCOC(=O)C1=C(C)Nc2ncnn2C1c1cccs1 (centres undefined)	none
O=C(NNc1nc(N2CCOCC2)nc(N2CCOCC2)n1)c1ccccc1	TTR transcr act 23 | TTR inh HuH7 inactive | TTR act confirm inactive
CN(N=Nc1cccc([N+](=O)[O-])c1)c1cccc([N+](=O)[O-])c1	TTR transcr act 20 | TTR inh HuH7 inactive | TTR act confirm inactive
Cc1ccc(C(=O)Nc2ccc3c(c2)CCC3)cc1	none
CC(O)(c1ccc(F)c(F)c1)c1nc(-c2ccc(Cl)cc2)cs1 (centres undefined)	none
Cc1cccc(C)c1NC(=O)C(c1ccccc1)N1CCC(Cc2ccccc2)CC1 (centres undefined)	none
COc1ccc(CCNC(=O)c2ccc(OC)c(OC)c2)cc1OC	none
C=CCc1ccccc1Oc1cc(F)nc(N)n1	none
COc1cccc(C#Cc2cnc3c(c2)C(=O)N([C@@H](C)CO)C[C@H](C)[C@H](CN(C)C(=O)C2CCC2)O3)c1	none
Cn1cc(CCNC(=O)CC2C(=O)NCCN2Cc2cccc(Oc3ccccc3)c2)cn1 (centres undefined)	none
Cc1c(N(C)S(=O)(=O)c2cc(C(=O)N3CCCC3)ccc2Cl)c(=O)n(-c2ccccc2)n1C	TTR transcr act 13 | TTR inh HuH7 inactive | TTR act confirm inactive
CC(C)Oc1cccc(NC(=O)C2(C)CCCN2C(=O)C(C)C)c1 (centres undefined)	none
CC(C)(C)c1csc(CS(=O)(=O)c2ccccn2)n1	none
Cc1csc(C(=O)NCC(=O)NNC(=O)c2cccc(Cl)c2)c1	none
CCOC(=O)N1CCN(C(=O)C[C@H]2C(=O)N(CCCOC)C3=CCCC[C@@]32C(=O)OCC)CC1	none
CCOC(=O)C1CCN(C(=O)/C=C/c2ccc(OC)cc2)CC1	none
C#CCOCCOCCOCCNc1nc(N2CCOCC2)nc(N2CCN(C(=O)[C@H](CC(N)=O)n3cc([C@@H](N)C(C)C)nn3)CC2)n1	none
O=C(O)c1ccc(CSc2nnc(Cc3ccccc3)o2)cc1	TTR transcr act 12.5 | TTR inh HuH7 42.3 | TTR act confirm inactive
CCCN=C(C)C1=C(O)c2ccccc2C1=O	none
O=C(NCCN1C(=O)S/C(=C\c2cccs2)C1=O)c1ccco1	none
c1ccc(CNc2nc3ccccc3[nH]2)cc1	TTR transcr act 9.9 | TTR inh HuH7 inactive | TTR act confirm inactive
Cc1cc(NC(=O)C2CC2)ncc1NC(=O)c1ccccn1	none
COc1ccc(-c2nc(-c3ccncc3)no2)cc1OC	none
Cc1ccc(N(CC(=O)NC2CCCCC2)S(=O)(=O)c2c(C)noc2C)cc1	none
O=C1SCCC1NC(=O)C(c1ccccc1)c1ccccc1 (centres undefined)	TTR transcr act 18.1 | TTR inh HuH7 inactive | TTR act confirm inactive
CCCc1nnc(-c2ccc(OC)cc2)o1	TTR transcr act 12 | TTR inh HuH7 inactive | TTR act confirm inactive
Cc1cc(-n2c(C)cc(C(=O)CSc3nncn3C(C)C)c2C)no1	none
